Measured values reported in the supplement of paper PMC6522484.
± gives the standard deviation of the averaged measurements.

Columns and labels:
[1] = tested on: DLD1; assay: cell viability (CellTiter-Glo) relative to plate median (fraction of plate median); higher = more viable cells; conditions: 10 µM, treatment time 24 h
Procedure, shortened: (§1)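 In 384-well plates, colorectal cancer lines with stable lentiviral 7TFP or TCF4/Wnt firefly luciferase reporters were seeded and, 24 h later, given kinase inhibitor library compounds at a final 10 µM for 24 h. A Tecan F500 reader measured firefly luciferase on one plate and CellTiterGlo on a parallel plate. Reported figures are two-replicate means of well signals normalised to the plate median, computed additively in webcellHTS2 without log transformation.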

[2] = tested on: HCT116; assay: as above; conditions: 10 µM; treatment time 24 h; reporter: TCF4/Wnt
Procedure, shortened: as §1

[3] = tested on: SW480; assay: as above; conditions: 10 µM; treatment time 24 h; reporter: 7TFP
Procedure, shortened: as §1

[4] = tested on: DLD1; assay: TCF/Wnt firefly luciferase reporter signal relative to plate median (fraction of plate median); higher = higher Wnt reporter signal; conditions: 10 µM, treatment time 24 h
Procedure, shortened: as §1

[5] = tested on: HCT116; assay: as above; conditions: 10 µM; treatment time 24 h; reporter: TCF4/Wnt
Procedure, shortened: as §1

[6] = tested on: SW480; assay: as above; conditions: 10 µM; treatment time 24 h; reporter: 7TFP
Procedure, shortened: as §1

[7] = tested on: DLD1; assay: cell viability (CellTiter-Glo) relative to plate median (fraction of plate median); higher = more viable cells; conditions: 5 µM; treatment time 24 h; reporter: 7TFP
Procedure, shortened: (§2)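 After seeding in 384-well plates, colorectal cancer cell lines carrying stable lentiviral TCF/Wnt firefly luciferase reporters (7TFP or TCF4/Wnt) were left 24 h. Library compounds were then added at a final 5 µM for 24 h. A Tecan F500 reader measured firefly luciferase or CellTiterGlo luminescence on parallel plates, with each well normalised to the plate median by webcellHTS2 (additive, no log transformation), and two independent replicates averaged.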

[8] = tested on: HCT116; assay: as above; conditions: 5 µM; treatment time 24 h; reporter: TCF4/Wnt
Procedure, shortened: as §2

[9] = tested on: SW480; assay: as above; conditions: 5 µM; treatment time 24 h; reporter: 7TFP
Procedure, shortened: as §2

[10] = tested on: DLD1; assay: TCF/Wnt firefly luciferase reporter signal relative to plate median (fraction of plate median); higher = higher Wnt reporter signal; conditions: 5 µM; treatment time 24 h; reporter: 7TFP
Procedure, shortened: as §2

[11] = tested on: SW480; assay: as above; conditions: 5 µM; treatment time 24 h; reporter: 7TFP
Procedure, shortened: as §2

| Structure (SMILES) | cell viability ([1]; reporter: 7TFP) | cell viability ([1]; reporter: TCF4/Wnt) | cell viability [2] | cell viability [3] | TCF/Wnt firefly luciferase reporter signal ([4]; reporter: 7TFP) | TCF/Wnt firefly luciferase reporter signal ([4]; reporter: TCF4/Wnt) | TCF/Wnt firefly luciferase reporter signal [5] | TCF/Wnt firefly luciferase reporter signal [6] | cell viability [7] | cell viability [8] | cell viability [9] | TCF/Wnt firefly luciferase reporter signal [10] | TCF/Wnt firefly luciferase reporter signal [11] |
| --- | --- | --- | --- | --- | --- | --- | --- | --- | --- | --- | --- | --- | --- |
| CCc1cc2c(cc1N1CCC(N3CCOCC3)CC1)C(C)(C)c1[nH]c3cc(C#N)ccc3c1C2=O | 1.05 ± 0.071 | 0.995 ± 0.064 | 1.18 ± 0.26 | 0.853 ± 0.033 | 1.08 ± 0.078 | 1.05 ± 0.12 | 1.01 ± 0.17 | 0.638 ± 0.31 |  |  |  |  |  |
| CS(=O)(=O)N1CCN(Cc2cc3nc(-c4cccc5[nH]ncc45)nc(N4CCOCC4)c3s2)CC1 | 0.998 ± 0.19 | 1.03 ± 0.05 | 1.08 ± 0.021 | 1 ± 0.035 | 0.93 ± 0.14 | 0.947 ± 0.16 | 1.16 ± 0.057 | 1.04 ± 0.075 |  |  |  |  |  |
| CCc1cccc(CC)c1NC(=O)N1Cc2[nH]nc(NC(=O)c3ccc(N4CCN(C)CC4)cc3)c2C1 | 1.05 ± 0.2 | 1.055 ± 0.0071 | 0.954 ± 0.093 | 1.1 ± 0.078 | 1.26 ± 0.014 | 1.09 ± 0.057 | 0.996 ± 0.19 | 0.794 ± 0.039 |  |  |  |  |  |
| COc1cc2ncnc(Nc3cccc(Cl)c3)c2cc1OC [AG-1478 (Tyrphostin AG-1478)] | 0.949 ± 0.059 | 1 ± 0.053 | 1.12 ± 0.014 | 0.9395 ± 0.005 | 0.847 ± 0.03 | 0.75 ± 0.1 | 1.015 ± 0.0071 | 0.962 ± 0.054 |  |  |  |  |  |
| Cc1ccc(NC(=O)c2ccc(CN3CCN(C)CC3)cc2)cc1Nc1nccc(-c2cccnc2)n1 [Imatinib (Gleevec)] | 1.05 ± 0.099 | 1.035 ± 0.0071 | 0.993 ± 0.024 | 0.986 ± 0.011 | 1.65 ± 0.057 | 1.55 ± 0.11 | 1.42 ± 0.23 | 1.39 ± 0.22 |  |  |  |  |  |
| CC(C)(C)Cn1c(N)nc2ccc(-c3[nH]c(C(C)(C)C)nc3-c3ccc(F)cc3)nc21 | 1.07 ± 0.12 | 0.931 ± 0.089 | 0.928 ± 0.071 | 1.11 | 1.21 ± 0.05 | 0.969 ± 0.1 | 1.45 ± 0.38 | 1.36 ± 0.014 |  |  |  |  |  |
| Cc1ccc(NC(=O)c2cccc(C(C)(C)C#N)c2)cc1Nc1ccc2ncn(C)c(=O)c2c1 | 1.21 ± 0.05 | 1.08 | 0.955 ± 0.044 | 1.18 ± 0.028 | 1.04 ± 0.33 | 0.843 ± 0.048 | 1.2 ± 0.3 | 1.43 ± 0.12 |  |  |  |  |  |
| O=C(NOC[C@H](O)CO)c1ccc(F)c(F)c1Nc1ccc(I)cc1F | 1.25 ± 0.064 | 1.05 ± 0.014 | 0.907 ± 0.058 | 1.11 ± 0.028 | 1.62 ± 0.17 | 1.28 ± 0.26 | 1.06 ± 0.028 | 1.75 ± 0.092 | 1.1 ± 0.064 | 0.895 ± 0.05 | 1.03 ± 0.05 | 1.34 ± 0.22 | 1.47 ± 0.071 |
| Cc1cc(CN2CCN(c3c(Br)cnc4nc(-c5ccc(N6CCN(C)CC6)cc5)[nH]c34)CC2)no1 | 1.09 ± 0.23 | 1.01 ± 0.021 | 1.04 ± 0.014 | 1.08 ± 0.057 | 1.42 ± 0.15 | 1.49 ± 0.18 | 1.72 ± 0.46 | 1.34 ± 0.4 |  |  |  |  |  |
| CN1CCN(c2cccc(Nc3nc4c(-c5ccc(S(C)(=O)=O)cc5)cccn4n3)c2)CC1 | 0.927 ± 0.013 | 0.896 ± 0.042 | 0.871 ± 0.031 | 1.055 ± 0.0071 | 0.96 ± 0.1 | 1.03 ± 0.057 | 1.32 ± 0.7 | 1.34 ± 0.56 |  |  |  |  |  |
| COc1ccc2c(OCc3nnc4ccc(-c5ccccc5)nn34)ccnc2c1 | 1.17 ± 0.05 | 1.06 ± 0.093 | 1.11 ± 0.05 | 0.909 ± 0.028 | 1.29 ± 0.028 | 1.27 ± 0.028 | 1.26 ± 0.035 | 1.16 ± 0.15 |  |  |  |  |  |
| Cc1[nH]c(/C=C2\C(=O)Nc3ccc(S(=O)(=O)Cc4c(Cl)cccc4Cl)cc32)c(C)c1C(=O)N1CCC[C@@H]1CN1CCCC1 | 0.691 ± 0.27 | 0.648 ± 0.43 | 0.826 ± 0.33 | 0.798 ± 0.34 | 0.7 ± 0.36 | 0.868 ± 0.16 | 0.7 ± 0.88 | 1.21 ± 0.028 |  |  |  |  |  |
| O=c1sn(-c2cccc3ccccc23)c(=O)n1Cc1ccccc1 [Tideglusib] | 1.03 ± 0.081 | 0.9475 ± 0.005 | 1.03 ± 0.067 | 0.946 ± 0.0099 | 1.32 ± 0.035 | 1.17 | 1.285 ± 0.0071 | 1.11 ± 0.064 |  |  |  |  |  |
| COc1cc(Nc2ncc(F)c(Nc3ccc4c(n3)N(COP(=O)(O)O)C(=O)C(C)(C)O4)n2)cc(OC)c1OC [R788 (Fostamatinib)] | 0.89 ± 0.13 | 0.959 ± 0.046 | 0.888 ± 0.086 | 0.923 ± 0.037 | 0.781 ± 0.21 | 0.831 ± 0.079 | 2.88 ± 0.22 | 0.879 ± 0.079 |  |  |  |  |  |
| Cc1cc2c(F)c(Oc3ncnn4cc(OC[C@@H](C)O)c(C)c34)ccc2[nH]1 | 0.958 ± 0.13 | 1.01 ± 0.028 | 1.16 ± 0.014 | 0.942 ± 0.021 | 0.846 ± 0.22 | 1.05 ± 0.13 | 0.961 ± 0.11 | 0.978 ± 0.031 |  |  |  |  |  |
| NCC(=O)Nc1ccc(-n2nc(C(F)(F)F)cc2-c2ccc3c(ccc4ccccc43)c2)cc1 | 0.883 ± 0.098 | 0.998 ± 0.14 | 0.833 ± 0.13 | 0.678 ± 0.46 | 1.09 ± 0.085 | 1.31 ± 0.34 | 0.606 ± 0.18 | 1.3 ± 0.057 |  |  |  |  |  |
| Cc1c(CN2CCN(C(=O)[C@H](C)O)CC2)sc2c(N3CCOCC3)nc(-c3cnc(N)nc3)nc12 | 0.999 ± 0.13 | 0.9185 ± 0.0064 | 0.679 ± 0.16 | 1.1 ± 0.092 | 0.287 ± 0.056 | 0.419 ± 0.11 | 0.577 ± 0.21 | 0.764 ± 0.017 |  |  |  |  |  |
| Fc1cc(-c2cccc3ncc(-c4cnn(C5CCNCC5)c4)nc23)cc(F)c1CN1CCOCC1 | 0.974 ± 0.14 | 0.981 ± 0.055 | 1.01 ± 0.055 | 1.05 ± 0.12 | 1.04 ± 0.19 | 1.02 ± 0.089 | 0.967 ± 0.076 | 1.52 |  |  |  |  |  |
| C[C@H](NC(=O)/C(C#N)=C/c1cccc(Br)n1)c1ccccc1 | 0.579 ± 0.082 | 0.529 ± 0.0085 | 0.183 ± 0.0028 | 0.899 ± 0.0057 | 0.041 ± 0.011 | 0.057 ± 0.015 | 0.0323 ± 0.02 | 0.0234 ± 0.012 |  |  |  |  |  |
| CNC(=O)c1ccccc1Nc1nc(Nc2ccc(N3CCOCC3)cc2OC)ncc1Cl | 0.8225 ± 0.00071 | 0.933 ± 0.069 | 0.895 ± 0.049 | 1.02 ± 0.073 | 0.638 ± 0.0099 | 0.823 ± 0.17 | 1.22 ± 0.28 | 1.08 ± 0.014 |  |  |  |  |  |
